These results are taken from ChEMBL document CHEMBL4888484, “Replenishing the malaria drug discovery pipeline: Screening and hit evaluation of the MMV Hit Generation Library 1 (HGL1) against asexual blood stage Plasmodium falciparum ,using a nano luciferase reporter read-out” (2022).

About 540 (0.36%) of roughly 150,000 compounds showed an effect of 50% or more. This excerpt belongs to a sample that is enriched for strong results.

This assay relates to Plasmodium falciparum. Put plainly: Primary screen in NF54 nanoGlo assay, in single point, at 2uM, 72h; a lower Z score goes with more inhibition. The conditions noted are these: timepoint 72 hour. The assay is classed as functional, Erythrocyte.
As usually defined, the % Inhibition is the change of the read-out against control, counted positive when it falls. `COC(=O)[C@H]1CCc2nnc(Cc3ccc(F)cc3)n2C1`: the “% Inhibition” value was -9% and the Z score is reported as 1.42.
With `Cn1cccc1CCC(=O)NCCc1noc(C2CC2)n1`, the “% Inhibition” value is -5% and the Z score worked out at 0.69.
For the compound `Cc1noc(Cl)c1CC(=O)N1CCCC(C)(C)CC1`, the “% Inhibition” value is 44% and the Z score is reported as -6.85.
For `COc1nc(NC[C@H]2CCCN2C(C)C)ncc1F`, the “% Inhibition” value was found to be 64% and the Z score was -12.06.
For `Cc1cccc(CN(C(=O)C2CCCC2)c2ccc(CC(=O)NCCN3CCCC3)cc2)c1` the same measures were 20% and -2.23.
On the same counts, the results for `CC(C)c1nccn1CC(=O)N(C)[C@@H](C)c1ccc(F)c(F)c1` are -1% and 0.13.
For the compound `Cc1cc(C)c(CNC(=O)c2cnn(C)c2C)c(=O)[nH]1`, the “% Inhibition” value is on record as -9% and the Z score worked out at 1.13.
For `C[N+]1(CCCC(=O)c2ccc3c(c2)OCCO3)CCC(c2ccccc2)C1` (stereo not given) the same measures were 73% and -8.3.
For the compound `CC(=O)Nc1ccc(S(=O)(=O)NC2(c3nc(C)no3)CCCCC2)cc1`, the “% Inhibition” value is -3% and the Z score is 0.55.
For `COc1ccc(CC(=O)Nc2cc(C3CC3)nn2-c2nc(C)cc(=O)[nH]2)cc1`, the “% Inhibition” value is recorded as 0% and the Z score was -0.01.
With `O=C(Nc1c(C(=O)Nc2ccc(F)c(F)c2)oc2ccccc12)c1cc2ccccc2o1`, the “% Inhibition” value is given as -13% and the Z score was 2.46.
With `CCNC(=O)O[C@@H]1CC[C@]2(C)C(CC[C@@H](O)[C@H]2CC(=O)NCc2cccs2)[C@]1(C)CO` (stereo not given in full), the “% Inhibition” value is on record as -4% and the Z score amounted to 0.6.
For the compound `COc1cccc(CN2C(=O)N[C@@](C)(C3CCN(C(=O)c4cccnc4OC)CC3)C2=O)c1OC`, the “% Inhibition” value is 8% and the Z score came to -1.05.
With `OCCn1nc(Cc2cccs2)nc1CCN1CCCCCCC1`, the “% Inhibition” value was found to be -16% and the Z score is on record as 2.13.
Regarding `CCOC(=O)CCn1cc(F)c(=O)[nH]c1=O`, the “% Inhibition” value is 74% and the Z score is -6.55.
With `Cc1nn(C)c(C)c1CC(=O)N1CCC2(CCC2)S(=O)(=O)CC1`, the “% Inhibition” value is -5% and the Z score was 0.46.
Take `Cc1ccc2c(c1)c1c(n2CCc2ccncc2)CCCN(C)C1`: the “% Inhibition” value turned out to be 4% and the Z score is -0.46.
On the same counts, the results for `O=C(Nc1cccc2cccnc12)c1cscn1` are 9% and -1.21.
As for `CC(=O)Nc1c(-c2ccc(C)cc2)c(C)nn1-c1ccc(C(=O)Nc2cc(C)ccn2)cc1`, the “% Inhibition” value was determined as 59% and the Z score is -6.89.
`Cc1ccc(NCc2n[n+](CC(=O)c3ccccc3)c3n2CCCCC3)cc1`: the “% Inhibition” value is reported as -40% and the Z score is 4.69.
As to `CN1C(=O)C2(CCN(C(=O)CN3C(=O)OC(C)(C)C3=O)CC2)c2ccccc21`, the “% Inhibition” value came out at -7% and the Z score was 0.88.
With `COc1ccc(Cl)cc1[C@H](C)NCc1nncn1C1CC1`, the “% Inhibition” value is listed as -13% and the Z score turned out to be 2.01.
With `O=C(Cc1ccccc1Cl)N1CC[C@H](Oc2ccc3ccccc3n2)C1`, the “% Inhibition” value worked out at -5% and the Z score is 0.96.
In the case of `C[C@]1(C(=O)Nc2cn[nH]c2)CCCN(C(=O)c2ccccc2)C1`, the “% Inhibition” value was -8% and the Z score was 1.66.
`CC1(C)OCc2cc(CNc3ccc4oc(=O)[nH]c4c3)ccc2O1`: the “% Inhibition” value was found to be 96% and the Z score was -13.84.
As to `Cc1cnc(=O)n(CC(=O)N2CCN(c3ccccc3F)CC2)c1`, the “% Inhibition” value is reported as -1% and the Z score amounted to 0.07.
With `CC1(N2CCOCC2)CCN(c2ncc(C(F)(F)F)s2)CC1`, the “% Inhibition” value is given as -5% and the Z score is on record as 0.84.
As to `COC(=O)[C@@H]1C[C@@H](O)CN1Cc1ccncc1Cl`, the “% Inhibition” value is listed as -4% and the Z score amounted to 0.5.
Take `COc1ccc(Cl)cc1C(=O)Nc1ccnn1C[C@H]1CCOC1`: the “% Inhibition” value is 3% and the Z score is -0.37.
On the same counts, the results for `CCN(C(C)=O)c1nc2ccccc2n(CC(=O)Nc2cccc(C(C)=O)c2)c1=O` are -6% and 0.97.
Consider `C#CCNC(=O)c1ccc(N[C@@H](C)COC)nc1`, for which the “% Inhibition” value is recorded as -9% and the Z score came out at 1.46.
Take `O=C(NCCc1n[nH]c(=O)[nH]1)c1c(F)cc(Br)cc1F`: the “% Inhibition” value turned out to be -3% and the Z score is 0.32.
On the same counts, the results for `CC(C)(C)OC(=O)N1CC2CC1CCC2=O` (stereo not given) are -3% and 0.51.
For `CCN(C)C1(CNC(=O)c2ccc(-c3cc(F)ccc3O)cc2)CCCC1` the same measures were 55% and -0.99.
With `CN(C[C@@H]1CCCN2CCCC[C@H]12)C(=O)Cc1c[nH]c2ccccc12`, the “% Inhibition” value amounted to -1% and the Z score is listed as 0.06.
On the same counts, the results for `Nc1c(S(=O)(=O)c2ccc(Cl)cc2)c2nc3ccccc3nc2n1Cc1ccc(Cl)cc1` are -9% and 0.81.
Turning to `CCCCN(CC)CCNC(=O)C1CCN(C2=NS(=O)(=O)C(c3ccc(OC)cc3)=C2C)CC1`, the “% Inhibition” value worked out at 57% and the Z score was -3.61.
Take `O=c1[nH]c(=O)n(CCS(=O)(=O)c2ccccc2)cc1Cl`: the “% Inhibition” value was determined as -11% and the Z score is on record as 1.09.
Take `CN1CCC(NC(=O)NCC2(CO)CCC2)C1c1ccccc1` (stereo not given): the “% Inhibition” value is -12% and the Z score turned out to be 2.33.
On the same counts, the results for `COc1ccccc1CCNC(=O)c1ccccc1N1CCC(NS(=O)(=O)c2ccc(F)cc2)CC1` are 11% and -1.5.
For `COc1ccc(C(=O)N2CCN(C(=O)c3cccnc3)[C@@H](C(=O)N[C@H]3CCCNC3=O)C2)cc1`, the “% Inhibition” value was determined as -7% and the Z score was 1.08.
With `O=C(NCCN1C(=O)COC1=O)c1cccs1`, the “% Inhibition” value was determined as 12% and the Z score is -2.12.
With `Cc1cc(-c2cc(O)cc(CC[C@H]3CCCCN3)c2)ccn1`, the “% Inhibition” value was 84% and the Z score is -8.44.
Consider `CC1CCCN(C(C)CNC(=O)CCNC(=O)C2CC2C)C1` (stereo not given), for which the “% Inhibition” value is reported as -5% and the Z score is 0.79.
On the same counts, the results for `N#C[C@H]1C(=O)c2ccccc2N(Cc2ccccc2)C1=O` are -5% and 0.84.
For the compound `OCCOc1cncc(N2CCOC3(CCCCCC3)C2)n1`, the “% Inhibition” value is given as 8% and the Z score was found to be -0.67.
With `Cc1nc(Nc2ccc3c(c2)OCCO3)cc(-c2ccccc2)n1`, the “% Inhibition” value is 5% and the Z score is listed as -0.89.
For the compound `Cc1cc(C)cc(-c2cc3nc(C)cc(N4CCC(C(=O)Nc5ccc(C)c(Cl)c5)CC4)n3n2)c1`, the “% Inhibition” value was 36% and the Z score is 1.15.
In the case of `COc1ccc(C(=O)N(C(=O)c2ccc(OC)cc2)c2c3c(nc4ccccc24)CCCC3)cc1`, the “% Inhibition” value is 69% and the Z score is -5.66.
In the case of `NC(=O)C1CCN(CCC(=O)N2CCc3cc4ccc3[C@@H]2c2cccc(c2)OCCCNC(=O)c2cc(ccc2O)O4)CC1`, the “% Inhibition” value came to 92% and the Z score is -17.59.
As to `Cc1ccc(CS(=O)(=O)N2CCC3CCN(C)CC32)c(F)c1` (stereo not given), the “% Inhibition” value is -7% and the Z score is recorded as 1.13.
As to `CCN1CCN(c2ccc(C(=O)Nc3cccc(-c4ccc5c(c4)CCO5)c3)cc2F)CC1`, the “% Inhibition” value is given as 18% and the Z score is reported as -2.82.
For `C[C@H]1[C@@H]2[C@@H](O)C([C@H](C)C(=O)NC3CCCC3)CC[C@@]2(C)CC[C@@H]1NC(=O)c1ccc(C#N)cc1` (stereo not given in full) the same measures were 37% and 1.5.
Consider `COc1cc(C(=O)Nc2ccc3sc(NC(=O)c4cc(OC)c(OC)c(OC)c4)nc3n2)cc(OC)c1OC`, for which the “% Inhibition” value is listed as 101% and the Z score is recorded as -16.35.
For `COc1cccc(S(=O)(=O)N2CCCN(Cc3ccncc3)[C@H](c3ccccc3)CC(=O)NCC2)c1` the same measures were 92% and -7.9.
`COCCCn1c(NS(=O)(=O)c2ccccc2)c(S(=O)(=O)c2ccc(C)cc2)c2nc3ccccc3nc21`: the “% Inhibition” value is recorded as 43% and the Z score is given as -9.12.
`O=C(CN1CCCCC1)Nc1cc(C2CC2)nn1-c1ccccc1`: the “% Inhibition” value is given as 1% and the Z score is -0.24.
For the compound `O=C1CC[C@H](C(=O)N2CCCCO2)CN1CCN1CCOCC1`, the “% Inhibition” value was -15% and the Z score came to 1.87.
Regarding `COc1cc2ccc1OCC(=O)N[C@@H](C)C(=O)N(C)CCCCN(C(=O)c1cc(Cl)cn1C)CCCNC2=O`, the “% Inhibition” value was -24% and the Z score is recorded as 3.05.
Take `Cc1cccc(Cn2c(C(=O)Nc3ccccc3)cc3cc(NC(=O)C4CCC4)ccc32)c1`: the “% Inhibition” value is on record as 13% and the Z score is reported as -2.41.
Consider `Cc1nn(C)c2nc(OCC(=O)NC(C)(C)C)cc(C(F)(F)F)c12`, for which the “% Inhibition” value is -8% and the Z score was 0.92.
With `Cc1cc(=O)[nH]c(-n2nc(C3CC3)cc2NC(=O)C(C)(C)Oc2ccc(Cl)cc2)n1`, the “% Inhibition” value amounted to 84% and the Z score is -15.44.
With `COc1ccc2c(/C=C/c3cc[n+](C)cc3)cn(Cc3ccccc3)c2c1`, the “% Inhibition” value is 68% and the Z score is -6.36.
On to `C[C@@H](c1cccnc1)N(C)CC(=O)Nc1nccs1`, for which the “% Inhibition” value is listed as 9% and the Z score is recorded as -1.03.
As to `CCOc1ccc(CN2CCC[C@@](F)(C(=O)N3CCOCC3)C2)cc1OC`, the “% Inhibition” value is listed as -11% and the Z score is reported as 0.93.
For `COC[C@](C)(CCO)NC(=O)Nc1cc(F)cc(Br)c1` the same measures were -13% and 1.11.
Regarding `COc1ccc(CNC/C=C/c2ccccc2)cc1`, the “% Inhibition” value is reported as -20% and the Z score is reported as 2.3.
In the case of `O=C(NC1(c2ncon2)CCOCC1)c1cc2ccccn2c1`, the “% Inhibition” value is reported as -4% and the Z score is given as 0.42.
For `CC(C)c1ncc(CN(C)S(=O)(=O)N(C)C2CCCCC2)cn1`, the “% Inhibition” value is on record as -9% and the Z score was found to be 1.04.
For `COc1ccc(OC)c(-n2c(-c3ccccc3)cc(C(=O)N3CCN(Cc4ccccc4)CC3)c2C)c1` the same measures were -8% and 1.09.
Consider `Cc1nc(CNC[C@H](O)c2ccc(Cl)c(F)c2)cs1`, for which the “% Inhibition” value was 10% and the Z score amounted to -1.19.
On the same counts, the results for `O=C(CN1C(=O)c2ccccc2C1=O)N1CC(=O)N2CCc3ccccc3[C@@H]2C1` are 65% and -8.85.
As to `CCc1ccc(-c2cc(C(=O)Nc3ccc4nc(NS(C)(=O)=O)sc4c3)[nH]n2)cc1`, the “% Inhibition” value was -13% and the Z score amounted to 1.27.
Take `Cc1nn(C(C)(C)C)c2nc(C3CC3)cc(C(=O)N(C)Cc3cccc(C#N)c3)c12`: the “% Inhibition” value is given as -7% and the Z score is given as 1.44.
Turning to `Cn1cc(Cl)cc1C(=O)N1CCN(Cc2ccccc2F)C(=O)C1`, the “% Inhibition” value is reported as -2% and the Z score is listed as 0.24.
On to `COc1ccc(F)cc1S(=O)(=O)N1CCc2ncncc2C1`, for which the “% Inhibition” value is on record as -3% and the Z score turned out to be 0.62.
For the compound `N#Cc1nccnc1N[C@H]1CCCN(CC(F)(F)F)C1`, the “% Inhibition” value was -11% and the Z score came to 1.83.
Consider `CC1CCN(C(=O)[C@H]2CCc3ncc(-c4ccc(F)cc4)n3C2)CC1`, for which the “% Inhibition” value was -7% and the Z score is 1.27.
For the compound `CC1(CO)CCCC1NCC(C)(O)C(F)(F)F` (stereo not given), the “% Inhibition” value is listed as 33% and the Z score was found to be -3.73.
`CN(C)c1ccc([C@@H](CNC(=O)c2cccc(F)c2)c2c[nH]c3ccccc23)cc1`: the “% Inhibition” value is recorded as 2% and the Z score is listed as -0.26.
